Measured values: PubChem BioAssay AID1159580 (chemical genetic matrix, 2015)
The campaign covered roughly 5,500 compounds. About 2,000 (36%) were called active. Inconclusive results (about 18%) are left out. Cut-off read from the data, not from the text of the source: active = normalized growth mostly below about 0.91 (no sharp cut-off); inconclusive = no clear call, values can overlap the other calls; inactive = mostly above about 0.92. Some of the results follow.

Test: chemical genetic growth profiling, strain panel (AID 1159580);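 note: tested at 20 µM; growth read once vehicle control cultures reached saturation at 30 °C; 1 = growth at the plate median or of vehicle wells; lower values mean less growth of the strain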
Conditions: S. cerevisiae deletion strains, growth OD

Measured: normalized growth

COc1cccc2c1CCC1=CC(=O)CC[C@@]12C
inactive: locus YAL013W, strain DEP1, hits give low values 0.996 | locus YAL021C, strain ccr4, hits give low values 1.02 | locus YAL026C, strain drs2, hits give low values 1.01 | locus YAL030W, strain snc1, hits give low values 0.986 | locus YBL061C, strain skt5, hits give low values 0.989 | locus YBR009C, strain hhf1, hits give low values 0.992 | locus YBR021W, strain FUR4, hits give low values 0.966 | locus YBR023C, strain chs3, hits give low values 1.01 | locus YBR171W, strain sec66, hits give low values 0.987 | locus YBR229C, strain ROT2, hits give low values 1 | locus YBR231C, strain swc5, hits give low values 1.02 | locus YBR279W, strain paf1, hits give low values 1 | locus YCL011C, strain gbp2, hits give low values 0.997 | locus YCL016C, strain dcc1, hits give low values 0.999 | locus YCL029C, strain bik1, hits give low values 0.985 | locus YCL069W, strain vba3, hits give low values 0.993 | locus YCR088W, strain abp1, hits give low values 0.994 | locus YDL005C, strain med2, hits give low values 1.02 | locus YDL035C, strain GPR1, hits give low values 0.976 | locus YDL040C, strain nat1, hits give low values 1 | locus YDL074C, strain BRE1, hits give low values 0.944 | locus YDL101C, strain DUN1, hits give low values 1.01 | locus YDL134C, strain PPH21, hits give low values 0.995 | locus YDL185W, strain tfp1, hits give low values 1 | locus YDL192W, strain arf1, hits give low values 0.993 | locus YDR001C, strain nth1, hits give low values 1 | locus YDR069C, strain doa4, hits give low values 0.987 | locus YDR101C, strain arx1, hits give low values 0.981 | locus YDR137W, strain rgp1, hits give low values 1.07 | locus YDR150W, strain NUM1, hits give low values 1 | locus YDR159W, strain sac3, hits give low values 0.997 | locus YDR162C, strain NBP2, hits give low values 0.966 | locus YDR195W, strain ref2 1.04 | locus YDR297W, strain sur2, hits give low values 0.995 | locus YDR318W, strain mcm21, hits give low values 0.973 | locus YDR334W, strain swr1, hits give low values 1.02 | locus YDR335W, strain msn5, hits give low values 1.01 | locus YDR388W, hits give low values 0.989 | locus YDR392W, strain spt3, hits give low values 0.984 | locus YDR502C, strain sam2, hits give low values 0.961 | locus YEL003W, strain gim4, hits give low values 1 | locus YEL037C, strain rad23, hits give low values 0.993 | locus YEL061C, strain CIN8 (second series), hits give low values 1.01 | locus YEL061C, strain CIN8, hits give low values 1 | locus YER015W, strain faa2, hits give low values 1.01 | locus YER016W, strain bim1, hits give low values 1 | locus YER110C, hits give low values 0.983 | locus YER111C, strain swi4, hits give low values 1 | locus YER155C, strain BEM2 (second series), hits give low values 0.989 | locus YER155C, strain BEM2, hits give low values 1 | locus YER167W, strain BCK2, hits give low values 0.996 | locus YFR010W, strain ubp6, hits give low values 1.01 | locus YGL078C, strain dbp3, hits give low values 0.998 | locus YGL086W, strain mad1, hits give low values 0.987 | locus YGL167C, strain pmr1, hits give low values 1 | locus YGL173C, strain kem1, hits give low values 0.993 | locus YGL227W, strain vid30, hits give low values 1.01 | locus YGL240W, strain doc1, hits give low values 0.995 | locus YGL248W, strain PDE1, hits give low values 0.996 | locus YGL253W, strain hxk2, hits give low values 1.02 | locus YGR078C, strain PAC10, hits give low values 0.983 | locus YGR135W, strain pre9, hits give low values 0.939 | locus YGR229C, strain SMI1, hits give low values 0.98 | locus YGR252W, strain gcn5, hits give low values 0.814 | locus YHR013C, strain ard1, hits give low values 0.967 | locus YHR027C, strain rpn1, hits give low values 1.01 | locus YHR030C, strain SLT2, hits give low values 0.994 | locus YHR079C, strain IRE1 (second series), hits give low values 0.973 | locus YHR094C, strain hxt1, hits give low values 0.998 | locus YHR129C, strain ARP1, hits give low values 0.995 | locus YHR142W, strain chs7, hits give low values 0.975 | locus YHR200W, strain rpn10, hits give low values 0.989 | locus YIL066C, strain RNR3, hits give low values 0.955 | locus YIL073C, strain SPO22, hits give low values 0.949 | locus YIL125W, strain kgd1, hits give low values 0.992 | locus YIR030C, strain dcg1, hits give low values 0.983 | locus YJL092W, strain hpr5, hits give low values 1.02 | locus YJL095W, strain BCK1 (second series), hits give low values 1 | locus YJL095W, strain BCK1, hits give low values 0.972 | locus YJL115W, strain asf1, hits give low values 1.01 | locus YJL129C, strain trk1, hits give low values 0.973 | locus YJL134W, strain LCB3, hits give low values 1.01 | locus YJL154C, strain vps35, hits give low values 1 | locus YJL164C, strain tpk1, hits give low values 0.996 | locus YJL166W, strain qcr8, hits give low values 0.987 | locus YJL168C, strain set2, hits give low values 0.984 | locus YJL187C, strain SWE1 (second series), hits give low values 0.989 | locus YJR043C, strain POL32, hits give low values 0.97
